Assay outcomes deposited in PubChem by National Center for Advancing Translational Sciences (NCATS).
Only some compounds are listed: those with a hit (about 20% of all), similar ones and a draw of the others.
HCMV inh: blocks human cytomegalovirus replication | HFF cells, HCMV-luciferase reporter, 72 h; active compounds read low | activity change, negative = inhibition, % at 57.5 µM | actives 4.5% (n = 410,000); in the data active = activity change below about -60%; inconclusive = no clear call, values can overlap the other calls; inactive = above about -39%; also: % is scaled to controls: 0 for no effect and ±100 for the full control effect
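Steps: HFFs plated, 16 h 37C; compounds added; HCMV-luciferase added to MOI 1 PFU/cell; 72 h 37C; OneGlo reagent, 5 min room temperature; luminescence read, normalized to controls.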
Pf growth 96h: inhibits malaria parasite growth, 96 h | Potency, µM (top dose mostly 28.7 µM), without a hit: top-dose activity change, negative = inhibition, hits mostly inhibitors | P. falciparum luciferase reporter growth, 96 h | actives 6.9% (n = 320,000) | AID 504834; also: potency is read from the fitted curve at half-maximal effect; % is scaled to controls: 0 for no effect and ±100 for the full control effect
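Readout is luminescence from an integrated firefly luciferase in P. falciparum. Red cells, 2% hematocrit and 0.05% parasitemia final, were cultured with compound through two parasite generations (96 hours) at 37 C, 5% CO2.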
CHX counter: counter-screen for Shiga toxin inhibitors: cycloheximide protein synthesis inhibition | cell reporter, cycloheximide protein synthesis inhibition counterscreen | max response, % | actives 12% (n = 300,000) | AID 2314; in the data active = max response mostly above about 13%, no sharp cut-off; inactive = mostly below about 14%; also: read at 38.3 µM for the half of the compounds with a filed dose; 0% is about no effect
Pf growth 48h: P. falciparum growth inhibition at 48 hours (one generation); P. falciparum luciferase growth in erythrocytes, 48 h; Potency, µM (highest dose often 28.7 µM), inactives show at the highest dose activity change, negative = inhibition, most hits filed as inhibitors; actives 5.9% (n = 310,000); also: potency is read from the fitted curve at half-maximal effect; % is scaled to controls: 0 for no effect and ±100 for the full control effect
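Here the parasites carry a stable luciferase gene and grow inside erythrocytes in Albumax-based RPMI medium with compound for one erythrocytic cycle. Activity is scored as loss of luminescent signal.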
Shiga toxin inh: blocks Shiga toxin action in Vero cells. Vero cells, Shiga toxin protein synthesis inhibition reporter. inhibition, % at 38.7 µM. actives 9.2% (n = 290,000); in the data active = inhibition mostly above about 28%, no sharp cut-off; inactive = mostly below about 43%; also: 0% is about no effect
* = called active by the depositor; ? = inconclusive; . = no result shown; + = active, no number. Unless noted, calls follow the shape of the dose curve; as a rule, active = well fitted inhibition curve with a large enough effect; inconclusive = small, poorly fitted or top-dose-only effect, or another doubt; inactive = no such curve, though single readings can be large or run the other way.

SMILES	HCMV inh	Pf growth 96h	CHX counter	Pf growth 48h	Shiga toxin inh
CCOC(=O)c1noc2nc(C)n(CC(=O)Nc3ccc(Br)cc3C)c(=O)c12	21	.	.	.	.
Cc1cc(C)cc(-c2nnc(SCC(=O)Nc3cc(C)on3)o2)c1	-10	?	.	4%	.
COc1ccc(OC2C(=O)N(c3cc(C)ccc3C)C2c2ccc(OC)c(OC)c2)cc1 (configuration not stated)	12	20%	-4	7.4µM*	-13
O=C1C2C3CCC(C3)C2C(=O)N1c1ccc2ccccc2c1 (configuration not stated)	31	?	7	36%	.
COC(=O)c1ccc(NC(=O)Nc2ccc(F)cc2F)cc1	14	8%	37*	246%	143*
CN1CCN(CCc2nc3cc(NC(=O)c4ccco4)ccc3n2C)CC1	17	2%	8	0%	8
Cc1cc(CN2CCC(n3nccc3NC(=O)c3ccccc3Cl)CC2)cc(C)c1O	?	9%	-2	10µM*	-3
CCc1ccc2oc(C(=O)NCCc3ccc(OC)c(OC)c3)cc(=O)c2c1	-39	.	.	.	.
CC1=C(C(=O)N(C(C)C)C(C)C)CC(CC(=O)NCc2cccs2)C(=O)N1Cc1ccc(C(C)(C)C)cc1 (configuration not stated)	-26	.	.	.	.
CC(=O)NC(c1ccccc1)c1nc(-c2cccnc2)cs1 (configuration not stated)	-26	.	.	.	.
Cc1ccc(OCC(=O)NCCCNC(=O)c2ccco2)cc1	4	-1%	-3	-8%	-10
CCCCOC(=O)c1ccc(NC(=O)c2c(O)[nH]c(=O)[nH]c2=O)cc1	12	.	.	.	.
O=C(CCCN1C(=O)/C(=C/c2ccco2)SC1=S)Nc1ccccc1C(=O)O	-29	-6%	-4	-11%	15
O=C(COC(=O)c1cccs1)NCC1CCCCC1	-22	18%	20*	7%	23
CC12CC3CC(C)(C1)CC(Nc1nc(N4CCOCC4)nc4ccccc14)(C3)C2	0	1.3µM*	-1	1.7µM*	-10
CC(=O)Nc1sc2c(c1C(c1cccc(Cl)c1)N1CCN(CCO)CC1)CCCC2 (configuration not stated)	?	-25%	-1	?	-5
O=C(NCCN1C(=O)C2C3C=CC(C3)C2C1=O)Nc1ccccc1O (configuration not stated)	53	9.3µM*	7	.	15
CCOc1ccc(OCCN2C(=O)c3ccccc3C2=O)cc1	.	13µM*	-4	?	-19
N/C(=N\OC(=O)c1cc([N+](=O)[O-])ccc1Cl)c1ccccn1	31	-23%	23*	45%	58*
C/C(=N\NC(=O)c1ccco1)c1cccc2ccccc12	-2	-21%	8	9.3µM*	16
COc1cc(-c2noc(C)c2-c2ccc(N(C)C)nc2)cc(OC)c1OC	-37	?	3	?	-7
CCCCCCc1nc2ccccc2c(=O)n1NC(=O)c1c(O)c2c(n(CC(C)C)c1=O)CCCC2	-93*	?	-2	9%	12
Cc1cccc(C)c1OCc1cc(C(=O)N(C)Cc2cc(C3CC3)n[nH]2)no1	-27	5%	32*	?	50*
O=C(c1cccc([N+](=O)[O-])c1)n1nc(-c2ccccc2)nc1NCc1ccccc1	51	-27%	20*	34%	48*
CC(C)NC(=O)CSc1nnc(C2CC2)n1-c1ccccc1	-26	-14%	-1	?	-4
SMILES	HCMV inh	Pf growth 96h	CHX counter	Pf growth 48h	Shiga toxin inh
O=C(Nc1ccccn1)c1onc2c1CCCC2	?	110%	30*	48%	10
COc1cccc(Nc2nnc(SCC(=O)N3CCOCC3)s2)c1	43	64%	16*	?	73
COc1ccccc1-n1c(SCC(=O)O)nc2c(sc(=S)n2-c2ccc(C)c(C)c2)c1=O	-37	?	-2	-2%	-16
COc1ccc(OC)c(C(=O)COC(=O)COc2ccccc2F)c1	-6	19%	.	11%	.
CCn1cc(S(=O)(=O)CC(=O)Nc2ccc(C)cc2)c2ccccc21	-29	2.6µM*	0	6%	-11
CN(C)c1ccc(C=Cc2nccc3ccccc23)cc1	8	.	.	.	.
Nc1cc(-c2ccc(Cl)cc2)nn1-c1ccccc1	-18	204%	43*	231%	72*
Cc1ccc(C(=O)N2CCCC(Nc3ccc(F)c(F)c3)C2)cn1 (configuration not stated)	0	12µM*	1	-1%	-7
OC(c1ccc2ccccc2c1)c1ncc(-c2cccc3ccccc23)[nH]1 (configuration not stated)	20	.	.	.	.
CC(C)c1ccc(NC(=O)c2cc(S(=O)(=O)NCC3COc4ccccc4O3)ccc2F)cc1 (configuration not stated)	-13	2.9µM*	-2	?	-13
O=C(N/N=C/c1ccccn1)c1cc(-c2ccc(Br)cc2)nc2ccccc12	-100*	-15%	-3	?	8
CCC(C)c1cc([N+](=O)[O-])cc([N+](=O)[O-])c1OC(=O)OC(C)C (configuration not stated)	.	.	6	.	15
NC(=O)CSc1nnc(Cn2cnc3ccccc32)o1	-6	69%	3	54%	25
O=C(CSc1nc2ccsc2c(=O)n1Cc1ccccc1F)NCc1ccccc1Cl	-91*	.	.	.	.
Cc1ccc(-n2nc3c(=O)n(CCCC(=O)NCCc4ccccc4Cl)nc(C)c3c2C)cc1	28	.	11	.	-3
Cc1csc(NC(=O)c2cc([N+](=O)[O-])cc([N+](=O)[O-])c2)n1	?	?	1	-28%	11
CCc1nc2c(OCC(=O)c3ccc(F)cc3)cccn2c1N(C)C(=O)c1ccc(OC)cc1	-3	.	.	.	.
COc1ccc(C(=O)COC(=O)c2ccc(N(C)C)cc2)cc1	-10	48%	-1	24%	-11
CCCCCC(=O)N1C[C@H](O)[C@@H](n2cc(C3CC3)nn2)C[C@@H]1c1ccc(OC)cc1	-8	.	.	.	.
NS(=O)(=O)c1ccc(CCNc2ncnc3sccc23)cc1	?	.	-5	6%	-35
COc1ccc(C/C(N)=N/OC(=O)c2cccc([N+](=O)[O-])c2)cc1	?	-4%	6	?	-10
Cc1ccc(Cl)c2sc(NC(=O)CS(=O)(=O)c3ccc(Cl)cc3)nc12	0	.	.	.	.
CCOC(=O)[C@]12CCC=C1N(Cc1ccc3c(c1)OCO3)C(=O)[C@H](CC(=O)NCc1cccc(C(F)(F)F)c1)C2	13	.	.	.	.
O=C(CCN1CCCCC1)c1ccc2c(c1)OCCO2	-10	1%	14	-7%	2
O=C(Nc1ccc(S(=O)(=O)N2CCOCC2)cc1)c1cc(-c2ccccc2O)n[nH]1	?	?	-1	10µM*	14
SMILES	HCMV inh	Pf growth 96h	CHX counter	Pf growth 48h	Shiga toxin inh
Cc1ccc(-n2cc(C(=O)OCc3ccc(F)c(F)c3)c3ccccc3c2=O)cc1	22	.	.	.	.
Cc1ccc(C(C)(C)NC(=O)C2CCC(=O)N(Cc3ccccc3F)C2)cc1 (configuration not stated)	?	3%	16*	12%	23
COc1ccc(CNC(=O)CN2CCN(S(=O)(=O)c3cc(Br)ccc3Br)CC2)cc1OC	-14	?	.	10µM*	.
Cc1ccc(C(=O)c2oc3ccccc3c2NC(=O)c2cc(=O)c3cc(C)ccc3o2)cc1	-20	.	.	.	.
CC(C)NCc1nnc(-c2ccccc2Cl)o1	0	?	15	1%	39*
CC1(C)CC(=O)C(CS(=O)(=O)c2ccccc2)=C(Cl)C1	-68*	1%	-2	74%	-4
